Reference: PubChem BioAssay AID1345085 (National Center for Advancing Translational Sciences (NCATS), 2018)
Records with an inconclusive call do not appear. Values without a mark were called inactive. Calls of active or inactive are those of the source. Calls follow the shape of the dose curve; as a rule, active = well fitted cell-killing curve with a large enough effect; inconclusive = small, poorly fitted or top-dose-only effect, or effect the other way; inactive = no such curve, though single readings can be large or run the other way.

System: CASKI
Assay: Confirmatory qHTS for gynecologic anti-cancer compounds from libraries of approved drugs and bioactive compounds; also: nearly all actives have a fitted effect of over 55% in size
Conditions: gynecologic cancer cell panel viability, ATPlite luminescence, 48 h; series mostly up to 57.6 µM; activity change, negative = viability loss: at the top concentration
How it was run: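 ATP-based luminescent viability (ATPlite) after 48 h drug treatment at 37 °C, 5% CO2, across 57.5 uM–0.977 nM in 1:3 steps. Cells seeded at 1,000 per well 16 h beforehand; IC50 values computed, HEK 293T as selectivity control.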
% is scaled to controls: 0 for no effect and ±100 for the full control effect; potency is read from the fitted curve at half-maximal effect.

Row | SMILES | activity change, negative = viability loss [%] | Potency
1 | COc1ccc(CCC(=O)c2c(O)cc(O[C@@H]3O[C@H](CO)[C@@H](O)[C@H](O)[C@H]3O[C@@H]3O[C@@H](C)[C@H](O)[C@@H](O)[C@H]3O)cc2O)cc1O | 6.84 | 
2 | COc1ccc(-c2ccc3c(N4CCOCC4C)nc(N4CCOCC4C)nc3n2)cc1CO (stereo not drawn) | -2.48 | 
3 | COc1cc(N2CCC(N(C)C)CC2)ccc1Nc1ncc(Cl)c(Nc2ccccc2P(C)(C)=O)n1 |  | 7.69 µM (active)
4 | Cc1cc(Nc2cc(N3CCN(C)CC3)nc(/C=C/c3ccccc3)n2)n[nH]1 |  | 19.3 µM (active)
5 | O=C(Nc1cn[nH]c1-c1nc2ccc(CN3CCOCC3)cc2[nH]1)NC1CC1 |  | 2.73 µM (active)
6 | CC[C@@]1(O)C(=O)OCc2c1cc1n(c2=O)Cc2cc3c(CN(C)C)c(O)ccc3nc2-1 |  | 1.09 µM (active)
7 | Nc1ccccc1NC(=O)c1ccc(CNC(=O)OCc2cccnc2)cc1 |  | 15.3 µM (active)
8 | Nc1cccc(-c2cc3c(Oc4cccc(O)c4)ncnc3[nH]2)c1 |  | 7.69 µM (active)
9 | CC(=O)NCC(=O)N1C2CCC1c1cc(Nc3ncc(C(F)(F)F)c(NC4CCC4)n3)ccc12 (stereo not drawn) |  | 9.68 µM (active)
10 | COc1cc(-c2nn(C3CCC(N4CCN(C(C)=O)CC4)CC3)c3ncnc(N)c23)ccc1NC(=O)c1cc2ccccc2n1C (stereo not drawn) | -12.4 | 
11 | Cc1nc(N)sc1-c1ccnc(Nc2ccc(N3CCOCC3)cc2)n1 |  | 24.3 µM (active)
12 | CCCc1nn(C)c2c(=O)[nH]c(-c3cc(S(=O)(=O)N4CCN(C)CC4)ccc3OCC)nc12 | 20.6 | 
13 | C[C@@H](Oc1cc(-c2cnn(C3CCNCC3)c2)cnc1N)c1c(Cl)ccc(F)c1Cl |  | 24.3 µM (active)
